Measured values published in the supplement of paper PMC10849652.
Of roughly 7,900 targets only a part is listed; those with a hit were picked by preference. About 0.6% of all pairs of compound and target were hits. Values without a mark were called inactive.

Key:
Test in all cases: log2 fold change, soluble protein after heating vs DMSO (PISA); higher = thermal stabilisation; K562 cells, 10 uM, 30 min; active = over 0.2 and 3.5 SD of the protein, either way, in both replicates (recomputed)
saracatinib = compound: CN1CCN(CCOc2cc(OC3CCOCC3)c3c(Nc4c(Cl)ccc5c4OCO5)ncnc3c2)CC1 [saracatinib]
Procedure, shortened: (§1)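 K562 cells at 2×10^6 cells/mL were exposed to 10 μM compound for 30 min, then aliquots were heated for 3 min across 48°C-58°C, pooled, and extracted in PBS containing 0.5% NP-40 at 4°C. The supernatant after 21,000xg for 90 min was taken as soluble protein and measured by TMTpro 16plex LC-MS/MS with channel sums equalised. Thermal stability is reported relative to control samples, with values from duplicates. Fold changes are given on a log2 scale.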

sotrastaurin = compound: CN1CCN(c2nc(C3=C(c4c[nH]c5ccccc45)C(=O)NC3=O)c3ccccc3n2)CC1 [sotrastaurin]
Procedure, shortened: as §1

alvocidib = compound: CN1CC[C@H](c2c(O)cc(O)c3c(=O)cc(-c4ccccc4Cl)oc23)[C@H](O)C1 [alvocidib]
Procedure, shortened: as §1

Tubastatin A = compound: CN1CCc2c(c3ccccc3n2Cc2ccc(C(=O)NO)cc2)C1 [Tubastatin A]
Procedure, shortened: as §1

[1] = compound: CNC(=O)C1=CC=CC=C1NC2=NC(=NC=C2Cl)NC3=C(C=C(C=C3)N4CCOCC4)OC
Procedure, shortened: as §1

defactinib = compound: CNC(=O)c1ccc(Nc2ncc(C(F)(F)F)c(NCc3nccnc3N(C)S(C)(=O)=O)n2)cc1 [defactinib]
Procedure, shortened: as §1

rucaparib = compound: CNCc1ccc(-c2[nH]c3cc(F)cc4c3c2CCNC4=O)cc1 [rucaparib]
Procedure, shortened: as §1

[2] = compound: CNc1nc(-c2ccc3c(N)n[nH]c3c2)cc(N2C[C@@H](C(=O)NC3CCCCC3)CC[C@H]2C)n1
Procedure, shortened: as §1

encorafenib = compound: COC(=O)N[C@@H](C)CNc1nccc(-c2cn(C(C)C)nc2-c2cc(Cl)cc(NS(C)(=O)=O)c2F)n1 [encorafenib]
Procedure, shortened: as §1

[3] = compound: COC(=O)[C@H](CCSC)NC(=O)C1=C(C=C(C=C1)NC[C@H](CS)N)C2=CC=CC=C2
Procedure, shortened: as §1

[4] = compound: COC1=CC=C(C=C1)CN2C=CC3=C2C=C(C=C3)C(=O)NO
Procedure, shortened: as §1

filanesib = compound: CON(C)C(=O)N1N=C(c2cc(F)ccc2F)S[C@@]1(CCCN)c1ccccc1 [filanesib]
Procedure, shortened: as §1

zotarolimus = compound: CO[C@H]1C[C@@H]2CC[C@@H](C)[C@@](O)(O2)C(=O)C(=O)N2CCCC[C@H]2C(=O)O[C@H]([C@H](C)C[C@@H]2CC[C@H](n3cnnn3)[C@H](OC)C2)CC(=O)[C@H](C)/C=C(\C)[C@@H](O)[C@@H](OC)C(=O)[C@H](C)C[C@H](C)/C=C/C=C/C=C/1C [zotarolimus]
Procedure, shortened: as §1

idasanutlin = compound: COc1cc(C(=O)O)ccc1NC(=O)[C@@H]1N[C@@H](CC(C)(C)C)[C@](C#N)(c2ccc(Cl)cc2F)[C@H]1c1cccc(Cl)c1F [idasanutlin]
Procedure, shortened: as §1

alisertib = compound: COc1cc(Nc2ncc3c(n2)-c2ccc(Cl)cc2C(c2c(F)cccc2OC)=NC3)ccc1C(=O)O [alisertib]
Procedure, shortened: as §1

[5] = compound: COc1cc2nc(-c3cc(F)ccc3O)nc(N[C@@H]3CNC[C@H]3C(C)(C)O)c2cc1OC
Procedure, shortened: as §1

gefitinib = compound: COc1cc2ncnc(Nc3ccc(F)c(Cl)c3)c2cc1OCCCN1CCOCC1 [gefitinib]
Procedure, shortened: as §1

[6] = compound: COc1cccc2cc(-c3nc([C@H]4CC[C@H](C(=O)O)CC4)n4ncnc(N)c34)[nH]c12
Procedure, shortened: as §1

lapatinib = compound: CS(=O)(=O)CCNCc1ccc(-c2ccc3ncnc(Nc4ccc(OCc5cccc(F)c5)c(Cl)c4)c3c2)o1 [lapatinib]
Procedure, shortened: as §1

pictilisib = compound: CS(=O)(=O)N1CCN(Cc2cc3nc(-c4cccc5[nH]ncc45)nc(N4CCOCC4)c3s2)CC1 [pictilisib]
Procedure, shortened: as §1

UniProt O00468, sequence (O00468 whole entry, looked up): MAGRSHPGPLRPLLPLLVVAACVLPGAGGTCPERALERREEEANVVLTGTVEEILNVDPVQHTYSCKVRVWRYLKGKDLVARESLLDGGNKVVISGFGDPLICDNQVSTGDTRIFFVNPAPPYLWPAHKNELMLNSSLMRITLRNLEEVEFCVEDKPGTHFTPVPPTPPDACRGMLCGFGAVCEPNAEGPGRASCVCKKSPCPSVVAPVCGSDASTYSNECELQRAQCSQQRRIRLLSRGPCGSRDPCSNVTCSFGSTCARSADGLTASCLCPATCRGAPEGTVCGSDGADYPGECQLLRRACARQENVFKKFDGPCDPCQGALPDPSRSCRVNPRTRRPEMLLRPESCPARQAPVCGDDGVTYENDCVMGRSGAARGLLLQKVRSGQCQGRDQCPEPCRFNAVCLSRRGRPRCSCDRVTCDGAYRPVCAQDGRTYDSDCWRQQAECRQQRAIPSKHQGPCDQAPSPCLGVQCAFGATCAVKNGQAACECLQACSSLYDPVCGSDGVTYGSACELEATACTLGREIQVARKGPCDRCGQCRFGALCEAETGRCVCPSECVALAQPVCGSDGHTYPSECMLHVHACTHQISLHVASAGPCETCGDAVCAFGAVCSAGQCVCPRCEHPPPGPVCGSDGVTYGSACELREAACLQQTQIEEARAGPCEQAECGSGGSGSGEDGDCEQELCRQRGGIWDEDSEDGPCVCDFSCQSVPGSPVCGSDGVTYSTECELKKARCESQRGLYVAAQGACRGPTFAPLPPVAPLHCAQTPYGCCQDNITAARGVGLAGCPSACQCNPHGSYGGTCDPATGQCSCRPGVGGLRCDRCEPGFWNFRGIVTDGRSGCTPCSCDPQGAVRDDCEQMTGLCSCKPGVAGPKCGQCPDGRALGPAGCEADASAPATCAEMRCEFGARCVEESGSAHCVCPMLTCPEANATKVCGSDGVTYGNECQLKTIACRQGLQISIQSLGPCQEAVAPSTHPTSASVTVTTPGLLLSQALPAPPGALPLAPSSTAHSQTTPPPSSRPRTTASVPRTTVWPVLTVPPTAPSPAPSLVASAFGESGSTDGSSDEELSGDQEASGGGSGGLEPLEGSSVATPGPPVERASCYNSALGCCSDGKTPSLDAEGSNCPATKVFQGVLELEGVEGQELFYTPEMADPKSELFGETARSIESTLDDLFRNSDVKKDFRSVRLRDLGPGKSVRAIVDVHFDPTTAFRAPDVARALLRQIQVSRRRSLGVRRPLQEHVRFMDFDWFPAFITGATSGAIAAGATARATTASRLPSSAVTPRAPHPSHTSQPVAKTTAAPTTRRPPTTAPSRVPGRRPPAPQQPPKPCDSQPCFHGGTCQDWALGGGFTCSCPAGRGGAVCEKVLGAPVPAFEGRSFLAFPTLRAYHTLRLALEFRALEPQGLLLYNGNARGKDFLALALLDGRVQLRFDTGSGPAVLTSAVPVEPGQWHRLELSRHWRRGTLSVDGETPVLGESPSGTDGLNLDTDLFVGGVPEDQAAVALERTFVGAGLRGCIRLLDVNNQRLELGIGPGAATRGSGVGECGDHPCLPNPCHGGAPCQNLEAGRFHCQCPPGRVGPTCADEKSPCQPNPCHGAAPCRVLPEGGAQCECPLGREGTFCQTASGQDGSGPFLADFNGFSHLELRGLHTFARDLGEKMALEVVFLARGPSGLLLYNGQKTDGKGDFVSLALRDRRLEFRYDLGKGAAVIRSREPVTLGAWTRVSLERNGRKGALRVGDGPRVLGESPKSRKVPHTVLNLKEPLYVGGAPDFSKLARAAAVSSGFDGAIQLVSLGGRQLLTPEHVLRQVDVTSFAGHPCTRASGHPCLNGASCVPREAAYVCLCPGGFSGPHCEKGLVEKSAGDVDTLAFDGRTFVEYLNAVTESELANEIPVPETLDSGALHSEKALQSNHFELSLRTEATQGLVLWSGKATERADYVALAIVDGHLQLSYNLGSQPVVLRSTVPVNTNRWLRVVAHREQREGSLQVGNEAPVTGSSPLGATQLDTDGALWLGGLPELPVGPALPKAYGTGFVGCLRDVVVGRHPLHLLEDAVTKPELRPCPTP
UniProt Q5JTZ9, sequence (Q5JTZ9 whole entry, looked up): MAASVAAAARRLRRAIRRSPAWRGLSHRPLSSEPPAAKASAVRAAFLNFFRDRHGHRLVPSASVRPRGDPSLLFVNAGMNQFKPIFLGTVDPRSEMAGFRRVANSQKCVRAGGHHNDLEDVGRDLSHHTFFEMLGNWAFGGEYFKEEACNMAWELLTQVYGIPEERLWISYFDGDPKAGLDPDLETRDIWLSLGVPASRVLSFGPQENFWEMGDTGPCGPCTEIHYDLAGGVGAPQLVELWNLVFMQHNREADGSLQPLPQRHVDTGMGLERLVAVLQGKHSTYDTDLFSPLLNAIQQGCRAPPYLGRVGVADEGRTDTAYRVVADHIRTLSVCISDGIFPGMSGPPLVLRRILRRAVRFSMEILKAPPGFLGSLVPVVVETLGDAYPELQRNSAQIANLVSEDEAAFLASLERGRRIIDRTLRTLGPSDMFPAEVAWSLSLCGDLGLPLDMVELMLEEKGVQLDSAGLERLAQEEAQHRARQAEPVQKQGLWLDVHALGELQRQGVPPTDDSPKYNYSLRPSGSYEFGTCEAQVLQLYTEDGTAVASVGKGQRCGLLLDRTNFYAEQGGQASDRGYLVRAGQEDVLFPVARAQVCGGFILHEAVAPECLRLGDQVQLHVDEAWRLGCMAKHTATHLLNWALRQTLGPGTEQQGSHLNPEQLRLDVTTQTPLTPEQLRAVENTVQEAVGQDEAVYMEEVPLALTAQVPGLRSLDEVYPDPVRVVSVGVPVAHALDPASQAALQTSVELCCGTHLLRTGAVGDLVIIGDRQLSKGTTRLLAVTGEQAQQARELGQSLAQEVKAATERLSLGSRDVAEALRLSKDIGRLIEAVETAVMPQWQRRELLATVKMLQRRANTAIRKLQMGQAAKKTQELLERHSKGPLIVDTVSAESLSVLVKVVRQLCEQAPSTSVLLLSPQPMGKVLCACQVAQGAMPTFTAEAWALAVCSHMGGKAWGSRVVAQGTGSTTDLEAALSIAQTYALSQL
UniProt O60566, sequence (O60566 whole entry, looked up): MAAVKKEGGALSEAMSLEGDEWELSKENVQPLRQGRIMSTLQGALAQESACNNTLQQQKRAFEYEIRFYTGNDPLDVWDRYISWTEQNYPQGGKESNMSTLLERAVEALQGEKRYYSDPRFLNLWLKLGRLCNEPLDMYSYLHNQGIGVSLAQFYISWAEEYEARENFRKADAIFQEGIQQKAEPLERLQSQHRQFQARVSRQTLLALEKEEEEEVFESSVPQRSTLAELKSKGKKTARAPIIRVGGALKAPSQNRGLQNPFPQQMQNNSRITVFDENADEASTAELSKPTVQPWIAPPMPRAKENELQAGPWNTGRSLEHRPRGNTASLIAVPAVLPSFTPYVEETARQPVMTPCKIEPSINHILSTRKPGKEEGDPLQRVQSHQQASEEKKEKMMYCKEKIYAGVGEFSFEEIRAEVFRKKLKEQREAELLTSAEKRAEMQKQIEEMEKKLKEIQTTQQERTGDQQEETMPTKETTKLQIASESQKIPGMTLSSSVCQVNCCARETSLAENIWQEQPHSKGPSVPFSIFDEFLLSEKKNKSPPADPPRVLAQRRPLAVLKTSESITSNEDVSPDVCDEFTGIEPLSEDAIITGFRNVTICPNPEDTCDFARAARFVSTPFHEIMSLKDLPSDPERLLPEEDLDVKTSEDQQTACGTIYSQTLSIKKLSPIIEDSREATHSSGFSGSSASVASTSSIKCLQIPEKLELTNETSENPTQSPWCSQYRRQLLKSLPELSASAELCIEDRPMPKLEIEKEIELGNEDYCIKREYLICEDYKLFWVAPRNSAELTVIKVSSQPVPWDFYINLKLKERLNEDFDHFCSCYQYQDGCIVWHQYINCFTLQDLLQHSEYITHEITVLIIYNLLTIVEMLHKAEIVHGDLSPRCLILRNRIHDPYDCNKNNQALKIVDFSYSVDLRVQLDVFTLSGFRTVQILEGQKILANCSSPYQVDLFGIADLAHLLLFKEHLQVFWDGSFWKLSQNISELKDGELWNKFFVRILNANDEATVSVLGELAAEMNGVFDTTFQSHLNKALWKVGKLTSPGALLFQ
UniProt P11117, sequence (P11117 whole entry, looked up): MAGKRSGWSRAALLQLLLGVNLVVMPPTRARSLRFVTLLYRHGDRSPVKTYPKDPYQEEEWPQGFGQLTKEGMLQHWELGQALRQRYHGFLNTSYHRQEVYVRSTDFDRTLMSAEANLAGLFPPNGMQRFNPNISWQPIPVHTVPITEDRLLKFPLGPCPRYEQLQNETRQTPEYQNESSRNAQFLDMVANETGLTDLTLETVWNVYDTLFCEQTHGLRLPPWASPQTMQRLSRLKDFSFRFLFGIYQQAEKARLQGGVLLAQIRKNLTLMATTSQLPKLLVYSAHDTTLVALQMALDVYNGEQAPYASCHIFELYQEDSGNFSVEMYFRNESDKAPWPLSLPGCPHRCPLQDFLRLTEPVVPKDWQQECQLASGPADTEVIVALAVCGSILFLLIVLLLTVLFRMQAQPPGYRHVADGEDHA
UniProt Q8TDN6, sequence (Q8TDN6 whole entry, looked up): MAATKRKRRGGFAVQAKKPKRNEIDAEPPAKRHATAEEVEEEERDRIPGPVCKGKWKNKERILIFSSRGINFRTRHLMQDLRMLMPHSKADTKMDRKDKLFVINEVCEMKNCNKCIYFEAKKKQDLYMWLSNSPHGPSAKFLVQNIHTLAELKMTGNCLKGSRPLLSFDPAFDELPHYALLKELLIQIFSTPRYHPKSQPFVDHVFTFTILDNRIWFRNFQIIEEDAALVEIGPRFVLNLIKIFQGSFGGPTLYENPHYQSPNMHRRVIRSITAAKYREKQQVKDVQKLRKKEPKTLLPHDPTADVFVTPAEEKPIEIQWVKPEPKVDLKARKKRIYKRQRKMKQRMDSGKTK

Target	log2 fold change (saracatinib)	log2 fold change (sotrastaurin)	log2 fold change (alvocidib)	log2 fold change (Tubastatin A)	log2 fold change [1]	log2 fold change (defactinib)	log2 fold change (rucaparib)	log2 fold change [2]	log2 fold change (encorafenib)	log2 fold change [3]	log2 fold change [4]	log2 fold change (filanesib)	log2 fold change (zotarolimus)	log2 fold change (idasanutlin)	log2 fold change (alisertib)	log2 fold change [5]	log2 fold change (gefitinib)	log2 fold change [6]	log2 fold change (lapatinib)	log2 fold change (pictilisib)
ATAD1 (UniProt Q8NBU5)	-0.044	0.029	-0.007	0.008	-0.032	-0.029	0.018	0.136	0.017	-0.042	0.009	-0.045	0.087	-0.046	-0.037	-0.014	0.003	-0.029	0.007	0.012
ATR (UniProt Q13535)	-0.044	-0.013	-0.107	0.02	0.014	-0.035	0.008	0.039	0.008	-0.024	-0.267 (active)	0.019	0.057	-0.067	-0.05	0.031	0.019	0	0.039	0.112
AGRN (UniProt O00468)	0.062	0.065	-0.009	-0.01	0	-0.119	0.032	-0.164	0.034	0.014	-0.068	0.014	-0.001	-0.005	-0.043	-0.071	0.118	0.037	0.018	0.055
ACP2 (UniProt P11117)	0.026	0.022	0.003	-0.036	-0.006	0.01	-0.089	-0.055	0.018	-0.006	-0.034	-0.121	-0.016	-0.026	0.036	-0.002	0.001	0.053	0.038	-0.031
BCAP29 isoform 2 (UniProt Q9UHQ4)	0.052	0.104	0.041	-0.052	0.002	0.033	-0.043	-0.016	-0.026	0.018	-0.033	-0.047	-0.022	0.027	-0.023	-0.1	0.035	0.035	-0.009	-0.027
ANXA5 (UniProt P08758)	-0.023	-0.038	-0.083	-0.006	0.039	-0.082	-0.001	0.012	0.083	-0.062	0.033	-0.033	0.049	-0.013	-0.006	0.009	0.05	-0.032	0.015	-0.021
AMFR (UniProt Q9UKV5)	-0.06	-0.056	-0.021	-0.016	0.088	-0.043	0.011	-0.015	0.033	0.008	-0.048	-0.066	-0.017	0.037	-0.012	-0.136	0.071	0.016	0.003	-0.093
BZW1 isoform 3 (UniProt Q7L1Q6)	-0.083	-0.207	-0.098	0.047	-0.054	-0.141	0.128	0.027	0.158	-0.1	0.033	-0.069	0.052	-0.152	-0.078	-0.032	-0.028	-0.13	-0.071	-0.071
BCLAF1 (UniProt Q9NYF8)	-0.033	0.039	-0.271	0.184	-0.275	-0.382	0.017	-0.057	0.013	-0.028	-0.107	0.103	0.068	0.127	0.074	-0.215	0.01	0.033	0.101	-0.109
AARS2 (UniProt Q5JTZ9)	0	-0.05	-0.1	-0.096	-0.019	-0.027	0.008	0.004	0	-0.017	-0.053	-0.159	0.029	-0.107	0.016	-0.012	-0.002	0.047	-0.005	0.06
BPHL (UniProt Q86WA6)	0.056	0.019	-0.083	-0.259	0.025	-0.014	0.069	0.006	-0.012	-0.017	-0.118	-0.018	0.017	-0.007	0.004	0.081	0.049	-0.056	-0.033	0.033
BRIX1 (UniProt Q8TDN6)	-0.106	-0.051	0.174	0.2	-0.154	0.394	0.253	0.129	0.123	0.017	-0.006	0.574	0.132	0.397	-0.23	-0.224	-0.039	-0.193	0.218	-0.004
ACTR1B (UniProt P42025)	0.012	-0.025	-0.058	-0.004	0	-0.005	-0.037	-0.012	-0.048	-0.075	0.084	0.044	-0.026	-0.136	-0.163	0.008	0.04	0.073	-0.104	0.127
BUB1B isoform 3 (UniProt O60566)	-0.071	-0.113	-0.074	0.031	0.042	-0.076	0.006	-0.031	0.097	-0.029	0.038	0.103	0.014	-0.014	0.005	0.001	0.032	-0.098	0.006	0.065
ANP32E (UniProt Q9BTT0)	0.006	-0.105	-0.109	0.052	0.041	-0.239	-0.108	-0.06	0.159	-0.022	0.027	0.011	0.066	0.061	0.045	-0.039	0.021	-0.027	-0.011	0.06
APOH (UniProt P02749)	0.097	0.317	0.371	-0.128	-0.032	-0.042	-0.13	-0.391	0.041	-0.021	0.03	-0.156	-0.696	1.05 (active)	0.151	-0.059	-0.307	0.529	-0.197	-0.537
